HCV inh: blocks hepatitis C virus. Potency, µM (series often up to 41.8 µM), without a hit: at the top dose activity change, negative = inhibition, most hits filed as inhibitors. AID 651820. Huh7.5.1 HCVcc-Cre infection, luciferase reporter, 44 h. 340,000 compounds, 3.4% hits; note: potency is the fitted concentration of half-maximal effect
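1,000 cells/well; 4 h culture; + compound; + HCVcc-Cre (~0.5 moi); 44 h; luciferase substrate, RT 15 min; read 15 sec.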
Vaccinia mCherry: inhibitors of vaccinia virus infection (mCherry reporter signal) | Potency, µM (top dose mostly 36.5 µM), inactives show at the highest dose activity change, negative = inhibition, actives largely listed as inhibitors | AID 720579 | 310,000 compounds, 0.63% hits | Vaccinia virus mCherry reporter infection, fluorescence; calls by dose curve; tested in A549 cells; note: potency is the fitted concentration of half-maximal effect; nearly all actives have a fitted effect of over 35% in size
Vaccinia Venus: vaccinia inhibition (Venus reporter); Vaccinia virus Venus reporter expression, fluorescence; Potency, µM (titrated, usually from 36.5 µM), without a hit: at the top dose activity change, negative = inhibition, most hits filed as inhibitors; 330,000 compounds, 0.46% hits; calls by dose curve; tested in A549 cells; note: potency is the fitted concentration of half-maximal effect; nearly all actives have a fitted effect of over 30% in size
Giardia FBPA inh: Giardia lamblia aldolase inhibition; Potency, µM (titrated, usually from 59.6 µM), for the others: at the top dose activity, negative = inhibition, usual class: inhibitors; A8B2U2; 290,000 compounds, 0.71% hits; purified Giardia FBPA; AID 2451; note: potency is the fitted concentration of half-maximal effect; nearly all actives have a fitted effect of over 55% in size
Target sequence (A8B2U2 whole entry, looked up): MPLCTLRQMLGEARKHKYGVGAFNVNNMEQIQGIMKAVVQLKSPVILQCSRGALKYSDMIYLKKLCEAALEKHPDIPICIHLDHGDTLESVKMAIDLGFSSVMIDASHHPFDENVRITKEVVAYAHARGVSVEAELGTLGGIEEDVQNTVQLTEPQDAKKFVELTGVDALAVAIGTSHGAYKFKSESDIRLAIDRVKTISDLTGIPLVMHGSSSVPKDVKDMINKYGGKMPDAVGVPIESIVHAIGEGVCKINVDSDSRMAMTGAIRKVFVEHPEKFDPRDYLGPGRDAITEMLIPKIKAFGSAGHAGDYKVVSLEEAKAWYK
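40 nM FBPA preincubated 10 min at RT with compound (up to 57.5 uM final), then substrate plus GAPDH/TPI/NAD/arsenate coupling and diaphorase/resazurin added. Fluorescence read after 20 min at RT, 525/598 nm.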
HCMV antiviral: blocks human cytomegalovirus replication. activity change, negative = inhibition, % at 57.5 µM. AID 1259415. 410,000 compounds, 4.5% hits. HFF cells, HCMV-luciferase reporter, 72 h; hits give low values; in the data active = activity change below about -60%; inconclusive = no clear call, values can overlap the other calls; inactive = above about -39%
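Two-dose cell screen: HFF monolayers treated with compounds and infected with luciferase-expressing HCMV at 1 PFU/cell, 72 h at 37C, then lysed for luciferase measurement.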
FMDV antiviral: foot and mouth disease virus antiviral activity; FMDV antiviral cell-based qHTS; Potency, µM (doses to about 57.9 µM), inactives show at the top dose activity change, negative = inhibition, actives largely listed as inhibitors; AID 1159524; 410,000 compounds, 1.2% hits; calls by dose curve; tested in HEK293T cells; note: read-out not given here; potency is the fitted concentration of half-maximal effect; nearly all actives have a fitted effect of over 45% in size
* = called active by the depositor; i = inactive; ? = inconclusive; / = not tested or not shown. An excerpt weighted towards active compounds, which were near 7.5% of everything screened. Unless noted, calls come from the whole dose curve; as a rule, active = well fitted curve in the direction sought with a large enough effect; inconclusive = small, poorly fitted or top-dose-only effect, or another doubt; inactive = no such curve, though single readings can be large; an effect the other way counts as inactive or inconclusive. % is set by controls: 0 for no effect and ±100 for the full control effect.

SMILES | HCV inh | Vaccinia mCherry | Vaccinia Venus | Giardia FBPA inh | HCMV antiviral | FMDV antiviral
COc1ccc(C(C(=O)NCC2CCCO2)N(C(=O)c2snc(C(N)=O)c2N)c2ccccc2C)cc1OC (stereo not given) | -17.6% | -20.3% | -15.7% | -3.3% | -32.3 | -26.7%
Cc1ccc2nc(-c3ccccn3)c(NC3CCCC3)n2c1 | ? | 12.6µM* | -28.2% | 2.8% | -65.7* | -6.0%
CCOP(=O)(c1ccc(N(C)C)cc1)C(O)c1ccccc1F (stereo not given) | -13.0% | -16.4% | -2.0% | 13.5% | -14.6 | -14.3%
COc1ccc(Cl)cc1NC(=O)c1cc2c(s1)-c1ccccc1OC2 | / | -8.5% | 3.9% | / | -12.5 | -12.1%
Cc1ccc(C(C)C)c(OCC(=O)NNC(=O)Nc2ccccc2)c1 | -21.5% | -14.8% | -7.6% | / | -67.4* | -26.6%
O=C(CN1CCCC1c1cccs1)Nc1cccc(S(=O)(=O)N2CCCC2)c1 (stereo not given) | 10µM* | / | / | / | -33.3 | -25.0%
CCc1ccc(S(=O)(=O)c2c(C(=O)c3ccccc3)cnc3ccc(CC)cc23)cc1 | / | -12.0% | -10.3% | / | -77.2* | 11.6%
Cc1cc(NC(=O)CCl)on1 | ? | -20.6% | 0.4% | -18.7% | -68.0* | ?
CN(Cc1ccccc1)C(=O)C1CCCN(Cc2ccc(Cl)cc2)C1 (stereo not given) | 1.41µM* | / | ? | / | -34.7 | ?
O=C(NCc1n[nH]c(=S)n1-c1ccc(Cl)c(Cl)c1)c1ccco1 | 25.0% | -0.6% | -15.0% | / | -13.2 | -10.4%
CCCCN1C(=O)c2cccc3cc(O)cc(c23)C1=O | 1.4% | -20.0% | 11.5% | / | 47.7 | -6.7%
CC(=O)NN1C(=O)c2ccc3c4c(ccc(c24)C1=O)C(=O)N(NC(C)=O)C3=O | 10µM* | / | / | ? | -104.0* | -18.7%
COc1ccc(-c2noc(CSc3nnc(-c4ccncc4)n3-c3cccc(C)c3)n2)cc1OC | / | -9.6% | ? | / | -14.5 | 0.0%
Cc1nnc(Nc2ccc(S(N)(=O)=O)cc2)c2ccccc12 | -0.1% | i | -14.1% | 0.2% | 3.1 | 4.1%
C=CCN1CC(O)=C(c2ccccc2)C1=N | 17.5% | i | -7.0% | -1.9% | -68.6* | /
CC1Cc2nc(SCC(=O)N3CCCc4ccccc43)n(C)c(=O)c2S1 (stereo not given) | 11.2µM* | i | -23.5% | -3.0% | 0.1 | ?
Cc1[nH]c2ccccc2c1CC(=O)Nc1ccc(N(C)c2cccnc2)c(-c2cccc(Cl)c2)c1 | / | / | / | / | -0.4 | /
COCCCNC(=O)CCc1c(C)c2cc3c(C)coc3cc2oc1=O | -21.4% | i | -0.2% | 3.8% | ? | -10.2%
CN(C)[C@@H]1C(=O)C(C(N)=O)=C(O)[C@@]2(O)C(=O)C3=C(O)c4c(O)cccc4[C@@](C)(O)C3C[C@@H]12 (stereo not given in full) | -8.1% | -10.4% | -24.5% | / | 19.9 | -13.0%
COc1ccc(NS(=O)(=O)c2ccc(-c3coc(C)n3)cc2)cc1OC | ? | / | / | / | -92.4* | -27.6%
COc1c(C(=O)Nc2nnc(C3CC3)s2)csc1Cl | -5.1% | / | / | / | 152.1 | 59.4%
CN1CCN(c2ccc(CNS(=O)(=O)c3ccccc3)cc2)CC1 | 17.5% | -15.7% | 2.5% | 0.8% | 11.0 | 13.6%
O=C(NCc1cccnc1)C(=O)Nc1ccc2c(c1)OCO2 | 31.2% | -7.8% | -5.9% | 2.6% | 17.8 | 45.3%
COc1ccc(S(=O)(=O)c2c(C(=O)c3ccc(C)c(C)c3)cnc3ccc(F)cc23)cc1 | / | -3.7% | 6.7% | / | -39.5 | ?
Cc1cccc(C)c1Nc1c(-c2ccccn2)nc2ccccn12 | 10µM* | / | / | -7.6% | -97.1* | -28.6%
SMILES | HCV inh | Vaccinia mCherry | Vaccinia Venus | Giardia FBPA inh | HCMV antiviral | FMDV antiviral
CCCCc1ncc(CN2CCC(n3nccc3NC(=O)C(OC)c3ccccc3)CC2)[nH]1 (stereo not given) | 16.6% | / | / | / | -29.9 | -9.3%
CCNc1nc(CN2CCCCC2)nc2scc(-c3ccccc3)c12 | 10µM* | -20.8% | -17.8% | 5.2% | -94.7* | ?
c1ccc(-c2noc(-c3ccc4ccccc4c3)n2)nc1 | ? | / | / | 1.4% | / | 3.98µM*
CCN(Cc1ccccc1)S(=O)(=O)c1ccc(F)c(C(=O)Nc2ccc(C(C)C)cc2)c1 | / | -24.2% | -22.6% | / | -16.4 | ?
Cn1c(=O)c2c(SCC(=O)N3CCCc4ccccc43)nc(CC(C)(C)C)nc2n(C)c1=O | ? | ? | 11.2µM* | -0.1% | / | 22.4µM*
O=C(c1cnc2c(c1)COc1ccccc1-2)c1ccccc1O | / | -14.3% | -5.3% | / | -26.8 | 21.7%
CC(C)N(C(=O)[C@H]1C[C@H](CC(=O)NCCCn2ccnc2)C(=O)N2CCc3c([nH]c4ccc(Cl)cc34)[C@]12C)C(C)C | ? | -13.1% | 0.0% | / | -15.5 | -16.0%
CCOc1ccc(NC(=O)CN2CCCC2c2cccs2)cc1S(=O)(=O)N1CCCC1 (stereo not given) | 11.2µM* | / | / | / | -91.7* | 7.3%
COc1ccc(C(CC(=O)NCc2ccc(Cl)cc2)N2Cc3ccccc3C2=O)cc1OC (stereo not given) | / | -1.5% | -15.6% | / | 2.0 | 18.7%
Cc1ccc(S(=O)(=O)c2c(C(=O)c3ccccc3)cnc3cc4c(cc23)OCCO4)cc1 | -3.2% | -16.9% | -24.6% | -3.2% | -99.2* | 12.8%
O=C(O)CC1(CC(=O)Nc2cccc(C(=O)O)c2)CCCC1 | 1.3% | i | -14.0% | 0.9% | -101.8* | 3.5%
CCOC(=O)c1c(C)n(-c2ccc(C)cc2)c2c(CC(C)=O)c(Br)c(OC)c(O)c12 | -4.3% | / | -4.5% | 0.3% | 23.2 | 0.0%
O=C(Nc1ccc(S(=O)(=O)NCC2CCCO2)cc1)c1cccc(F)c1 (stereo not given) | ? | 4.1% | -3.7% | 0.9% | -20.9 | 28.6%
O=c1c2ccccc2nc(/C=C/c2ccc3c(c2)OCO3)n1-c1cccc(O)c1 | -11.4% | -21.1% | -15.4% | 0.9% | ? | -21.6%
COc1ccc(OCc2cc(C(=O)NCCN3CCCc4ccccc43)no2)c(Cl)c1 | 11.2µM* | -12.8% | -25.0% | / | 25.0 | -18.1%
O=C(/C=C/c1cccc([N+](=O)[O-])c1)Nc1ccccc1N1CCOCC1 | -26.5% | i | -16.3% | -9.6% | -60.5* | ?
c1ccc(-c2noc(-c3ccc4c(c3)OCO4)n2)nc1 | ? | i | -14.2% | 0.5% | -80.7* | /
CN(C)C1C(=O)C(C(N)=O)=C(O)[C@@]2(O)C(=O)C3=C(O)c4c(O)cccc4[C@](C)(O)C3C(O)C12 (stereo not given in full) | / | -15.3% | -3.3% | ? | / | -2.0%
CCn1c(SCC(=O)N2CCCc3ccccc32)nc2c(c1=O)SC(C)C2 (stereo not given) | ? | i | 0.1% | 7.0% | 2.3 | -25.4%
O=C(C1CCCN(Cc2ccc(Br)cc2)C1)N1CCCCC1 (stereo not given) | 11.2µM* | / | / | ? | ? | ?
CCC(=O)c1ccccc1OCC(=O)Nc1c(C)cccc1C | 3.8% | i | -11.0% | 2.4% | 45.9 | -14.9%
c1ccc(C[C@H]2CN=C(Nc3ccccc3)N2CC2CCCC2)cc1 | / | -0.9% | -3.5% | / | 7.8 | -17.3%
Cc1cccc(C)c1OCC(=O)Nc1cccc(NC(=O)c2ccco2)c1 | 11.2µM* | / | -19.9% | -2.1% | -31.2 | 0.0%

Assay outcomes: PubChem BioAssay, National Center for Advancing Translational Sciences (NCATS)
